From PubChem BioAssay (Tox21)
Inconclusive results are not listed. Activity calls are given as the source filed them. Unless noted, calls come from the whole dose curve; as a rule, active = well fitted curve in the direction sought with a large enough effect in the repeat runs; inconclusive = weak or mixed curves; inactive = no such curve, though single readings can be large; an effect the other way counts as inactive or inconclusive.

Assays:
[1] = qHTS assay for small molecule agonists of the p53 signaling pathway (AID 651631; calls by dose curve; note: nearly all actives have a fitted effect of over 15% in size)
Method in brief: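 Agonist mode screen using a stably integrated beta-lactamase gene under p53 response elements in HCT-116 cells. Compound exposure lasts 16 h at 37 °C; fluorescence intensity is measured following 2 h FRET substrate loading.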

[2] = qHTS assay for small molecules that induce genotoxicity in human embryonic kidney cells expressing luciferase-tagged ATAD5 (AID 651632); note: nearly all actives have a fitted effect of over 15% in size
Method in brief: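 A rise in luciferase signal from ATAD5-tagged HEK293T cells marks genetic stress. Cells were exposed to compounds for 16 hr at 37C, 5% CO2, then luciferase was quantified after a 30 min room-temperature incubation with Amplite.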

[3] = qHTS assay for small molecule agonists of the p53 signaling pathway - cell viability (AID 651633; calls by dose curve;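 note: p53RE-bla HCT reporter cells with a stable beta-lactamase p53 reporter; series mostly up to about 83 µM; nearly all actives have a fitted effect of over 30% in size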)
Method in brief: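 p53RE-bla cells were treated with compound for 16 hours at 37 C. Cytotoxicity was then measured as CellTiter-Glo luminescence after 30 min at room temperature.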

[4] = qHTS assay for small molecules that induce genotoxicity in human embryonic kidney cells expressing luciferase-tagged ATAD5 - cell viability (AID 651634; calls by dose curve; note: nearly all actives have a fitted effect of over 25% in size)
Method in brief: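 Cytotoxicity counter-readout: after 15.5 hr compound treatment at 37C, live-cell protease activity in ATAD5-luciferase HEK293T cells measured by CellTiter-Fluor fluorescence, 30 min development at 37C.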

[5] = qHTS assay to test for compound auto fluorescence at 590 nm (red) in HepG2 cells (AID 720674)
Method in brief: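 Fluorescence at 590 nm emission following 540 nm excitation was recorded from HepG2 wells one hour after compound transfer, with DMSO-only wells as vehicle and Rose Bengal sodium equivalency as the scale.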

[6] = qHTS assay to test for compound auto fluorescence at 535 nm (green) in HepG2 cells (AID 720675)
[7] = qHTS assay to test for compound auto fluorescence at 460 nm (blue) in HEK293 cells (AID 720678)
Method in brief: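 Triamterene serves as the blue fluorophore standard. Compound signal at 405/460 nm is read in HEK293 wells (2,000 cells, 10% dialyzed FBS) after overnight treatment at 37C.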

[8] = qHTS assay to test for compound auto fluorescence at 590 nm (red) in HEK293 cells (AID 720679)
Method in brief: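 We plated HEK293 cells in 10% dialyzed FBS medium, let them adhere for 4-5 hr, then added 23 nL compound. Overnight at 37C and 5% CO2 preceded fluorescence measurement at 540/590nm.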

[9] = qHTS assay to test for compound auto fluorescence at 535 nm (green) in HEK293 cells (AID 720680)
[10] = qHTS assay to test for compound auto fluorescence at 460 nm (blue) in HEK293 cell free culture (AID 720681)
Method in brief: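 Compounds were added to cell-free DMEM with 10% FBS and fluorescence read directly. The blue channel used 405 nm excitation and 460 nm emission, with triamterene as the reference fluorophore.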

[11] = qHTS assay to test for compound auto fluorescence at 535 nm (green) in HEK293 cell free culture (AID 720682)
Method in brief: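 No cells present: wells hold DMEM supplemented with 10% FBS, into which compound or vehicle is pinned. Green emission is then recorded (485 nm excitation, 535 nm emission) and scaled to fluorescein.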

[12] = qHTS assay to test for compound auto fluorescence at 590 nm (red) in HEK293 cell free culture (AID 720683)
Method in brief: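 Cell-free wells of DMEM with 10% FBS received compound, and intrinsic fluorescence was read at excitation/emission 540/590 nm. Values expressed as equivalence to Rose Bengal sodium.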

[13] = qHTS assay to test for compound auto fluorescence at 590 nm (red) in HepG2 cell free culture (AID 720684)
Method in brief: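 Auto fluorescence equivalency versus Rose Bengal sodium, red channel Ex/Em 540/590 nm; compounds in cell-free MEM/10% FBS; DMSO vehicle control.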

[14] = qHTS assay to test for compound auto fluorescence at 460 nm (blue) in HepG2 cells (AID 720687)
Method in brief: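 HepG2 cells in MEM with 10% FBS, attached overnight at 37 C, were exposed to compound or DMSO for 1 hr at 37 C, 5% CO2. Blue fluorescence was read at 405/460 nm, with triamterene as reference fluorophore.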

[15] = target: Glucocorticoid receptor (Homo sapiens) (UniProt P04150); test: qHTS assay to identify small molecule agonists of the glucocorticoid receptor (GR) signaling pathway (AID 720691; active = well fitted activation curve with a large enough effect in the signal ratio in the repeat runs, not every such curve was filed as active; the % refers to the signal ratio)
Method in brief: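 Agonist-mode qHTS in HeLa cells stably expressing a glucocorticoid-response-element beta-lactamase reporter. Fluorescence intensity read with FRET substrate (2 h, room temperature) after 18 h compound treatment at 37 C.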

[16] = target: Glucocorticoid receptor (Homo sapiens) (UniProt P04150); test: qHTS assay to identify small molecule antagonists of the glucocorticoid receptor (GR) signaling pathway (AID 720692; active = well fitted inhibition curve with a large enough effect in the signal ratio in the repeat runs, not every such curve was filed as active; the % refers to the signal ratio)
Method in brief: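 Inhibition of dexamethasone-driven (5 nM final) beta-lactamase expression was measured in GRE-reporter HeLa cells over 18 h at 37C. Fluorescence was read after 2 h with the B/G FRET substrate at room temperature.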

[17] = qHTS assay for small molecule disruptors of the mitochondrial membrane potential - cell viability (AID 720634; calls by dose curve;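 note: human HepG2 liver cancer cells; series mostly up to about 83 µM; nearly all actives have a fitted effect of over 20% in size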)
Method in brief: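 Cytotoxicity was quantified from ATP content by CellTiter-Glo luminescence in the same wells as the MMP dye read-out. HepG2 (2,000 cells/well) were plated overnight and exposed to compounds for 1 hr at 37 C.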

[18] = qHTS assay to test for compound auto fluorescence at 535 nm (green) in HepG2 cell free culture (AID 720686)
[19] = qHTS assay to test for compound auto fluorescence at 460 nm (blue) in HepG2 cell free culture (AID 720685)
Method in brief: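 Cell-free plates of MEM plus 10% FBS received 23 nL compound or DMSO vehicle; blue-channel (405/460 nm) intensity scored against triamterene as reference fluorophore.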

[20] = qHTS assay for small molecule disruptors of the mitochondrial membrane potential (AID 720635)
Method in brief: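 HepG2 cells exposed to compound 1 hr at 37C, then Mito-MPS dye 30 min. Ratio read of aggregate (540/590 nm) versus monomer (490/535 nm) fluorescence.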
% is set by controls: 0 for no effect and ±100 for the full control effect.

Chain of Glucocorticoid receptor (Homo sapiens) (P04150 whole entry, looked up): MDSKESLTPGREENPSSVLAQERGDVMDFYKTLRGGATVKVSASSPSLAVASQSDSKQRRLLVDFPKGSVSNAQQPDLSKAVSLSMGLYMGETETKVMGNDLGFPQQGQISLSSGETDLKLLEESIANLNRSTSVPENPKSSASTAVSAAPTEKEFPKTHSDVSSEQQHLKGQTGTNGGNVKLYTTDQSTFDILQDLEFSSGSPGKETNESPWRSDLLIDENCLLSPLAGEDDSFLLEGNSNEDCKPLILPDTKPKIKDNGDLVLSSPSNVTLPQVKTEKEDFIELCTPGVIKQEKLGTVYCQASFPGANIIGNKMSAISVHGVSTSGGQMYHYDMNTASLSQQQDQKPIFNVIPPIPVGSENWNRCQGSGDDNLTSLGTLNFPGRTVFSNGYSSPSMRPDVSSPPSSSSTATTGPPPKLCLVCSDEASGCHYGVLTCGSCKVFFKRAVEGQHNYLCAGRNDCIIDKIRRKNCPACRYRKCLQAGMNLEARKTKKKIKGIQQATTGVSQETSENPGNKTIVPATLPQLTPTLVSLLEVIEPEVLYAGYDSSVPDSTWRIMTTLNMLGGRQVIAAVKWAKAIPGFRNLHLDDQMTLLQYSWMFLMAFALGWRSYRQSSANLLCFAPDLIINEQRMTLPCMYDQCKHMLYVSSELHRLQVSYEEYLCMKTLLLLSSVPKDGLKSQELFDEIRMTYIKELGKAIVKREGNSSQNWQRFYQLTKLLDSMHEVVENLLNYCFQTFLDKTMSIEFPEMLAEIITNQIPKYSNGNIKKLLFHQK

C[Si](C)O[Si](C)(C)O[Si](C)(C)O[Si](C)C
inactive: Potency [1] | Potency [2] | Potency [3] | Potency [4] | outcome [5] | outcome [6] | Potency [7] | outcome [8] | outcome [9] | Potency [10] | outcome [11] | outcome [12] | outcome [13] | Potency [14] | Potency [15] | Potency [16]

C=CC(C)(CCC=C(C)C)OC(=O)c1ccccc1 (stereo unspecified)
inactive: Potency [1] | Potency [2] | Potency [3] | Potency [4] | Potency [17] | outcome [5] | outcome [6] | Potency [7] | outcome [8] | outcome [9] | Potency [10] | outcome [11] | outcome [12] | outcome [13] | outcome [18] | Potency [14] | Potency [15] | Potency [16]

Cc1cccc(OCCOc2cccc(C)c2)c1
inactive: Potency [1] | Potency [2] | Potency [3] | Potency [4] | Potency [17] | outcome [5] | outcome [6] | Potency [7] | outcome [8] | outcome [9] | Potency [10] | outcome [12] | outcome [13] | Potency [19] | Potency [14] | Potency [15]

N#Cc1c(F)cccc1F
inactive: Potency [1] | Potency [2] | Potency [3] | Potency [4] | Potency [17] | outcome [5] | outcome [6] | Potency [7] | outcome [8] | outcome [9] | Potency [10] | outcome [12] | outcome [13] | outcome [18] | Potency [14] | Potency [15]

CC(=O)/C(C)=C/C1C(C)=CCCC1(C)C (stereo unspecified)
inactive: Potency [1] | Potency [2] | Potency [3] | Potency [4] | Potency [20] | outcome [5] | outcome [6] | Potency [7] | outcome [8] | outcome [9] | Potency [10] | outcome [11] | outcome [12] | outcome [13] | outcome [18] | Potency [14] | Potency [16]

O=C(c1ccc(O)cc1)c1ccc(O)cc1
inactive: Potency [1] | Potency [2] | Potency [3] | Potency [4] | Potency [17] | outcome [5] | outcome [6] | Potency [7] | outcome [8] | outcome [9] | Potency [10] | outcome [11] | outcome [12] | outcome [13] | Potency [14] | Potency [15] | Potency [16]

CN(C)CCCOc1nn(Cc2ccccc2)c2ccccc12
inactive: Potency [1] | Potency [2] | Potency [3] | Potency [4] | Potency [17] | fluorescence, relative to Rose Bengal [5] -0.438% [at 18.6 µM] | fluorescence, % of fluorescein control [6] -0.0147% [at 18.6 µM] | fluorescence, % of triamterene [7] -0.0099% [at 18.6 µM] | fluorescence, % of fluorescent control [8] 0.312% [at 18.6 µM] | fluorescence, % of fluorescein [9] 0.0226% [at 18.6 µM] | fluorescence, % of fluorescent control [10] -0.101% [at 18.6 µM] | activity change [11] -0.0035% [at 18.6 µM] | fluorescence, % of fluorescent control [12] 0.117% [at 18.6 µM] | fluorescence, % of Rose Bengal [13] -0.0465% [at 18.6 µM] | fluorescence, % of fluorescent control [19] -0.0147% [at 18.6 µM] | fluorescence, % of fluorescein control [18] 0.0194% [at 18.6 µM] | fluorescence, % of fluorescent control [14] -0.0064% [at 18.6 µM] | Potency [15] | Potency [16]

CC1=CC(=O)/C(=C(/C)O)C(=O)O1
inactive: Potency [1] | Potency [2] | Potency [3] | Potency [4] | Potency [17] | outcome [5] | outcome [6] | outcome [8] | outcome [9] | Potency [10] | outcome [11] | outcome [12] | outcome [13] | Potency [19] | outcome [18] | Potency [14] | Potency [15] | Potency [16]

CC(C)=CCCC(C)CC=O (stereo unspecified)
inactive: Potency [1] | Potency [2] | Potency [3] | Potency [4] | Potency [17] | outcome [5] | Potency [7] | outcome [8] | outcome [9] | Potency [10] | outcome [11] | outcome [12] | outcome [13] | Potency [19] | outcome [18] | Potency [14] | Potency [15]

CCCC(C)C
inactive: Potency [1] | Potency [2] | Potency [3] | Potency [4] | Potency [20] | outcome [5] | outcome [6] | outcome [8] | outcome [9] | Potency [10] | outcome [11] | outcome [12] | outcome [13] | outcome [18] | Potency [14] | Potency [16]

C1=Cc2ccccc2C1
inactive: Potency [1] | Potency [2] | Potency [3] | Potency [4] | Potency [17] | outcome [5] | outcome [6] | outcome [8] | outcome [9] | Potency [10] | outcome [11] | outcome [12] | outcome [13] | outcome [18] | Potency [14]

O=C(c1ccccc1)c1ccc2n1CCC2C(=O)O (stereo unspecified)
inactive: Potency [1] | Potency [2] | Potency [3] | Potency [4] | Potency [20] | outcome [5] | Potency [7] | outcome [8] | outcome [9] | Potency [10] | outcome [11] | outcome [12] | outcome [13] | Potency [19] | outcome [18] | Potency [14]

C[C@H](CCC(=O)O)[C@H]1CC[C@H]2[C@@H]3[C@H](O)C[C@@H]4C[C@H](O)CC[C@]4(C)[C@H]3CC[C@]12C
inactive: Potency [1] | Potency [2] | Potency [3] | Potency [4] | Potency [17] | outcome [5] | outcome [6] | Potency [7] | outcome [8] | outcome [9] | Potency [10] | outcome [12] | outcome [13] | Potency [19] | Potency [14]
